{
  "source": "PubChem BioAssay AID1508600",
  "about": "(Functional Genomics Laboratory (NCATS/FGL), 2020)",
  "note": "Among all 53,000 sequences or so, about 3,700 (7%) were called active.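 The calls were made as follows: active = gene knockdowns whose robust z-score for IL-1 alpha signal is at least 2 or at most -2, so actives lie on both sides; inactive = the rest.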 The sample as a whole holds a higher share of actives than the screen did.",
  "data": [
    {"assay": "Components of the Cytosolic LPS Sensing Pathway: Gene Identification via Genome-wide siRNA Screen", "conditions": "RAW264.7 macrophages, IL-1a HTRF, actives lie on both sides, screened at 100 nM (by protocol), cells primed 5 h with Pam3CSK4 first", "description": "Non-canonical inflammasome activation by cytosolic LPS is a critical component of the host response to Gram-negative bacterial infection, however we lack a comprehensive understanding of the cellular processes that control this pathway. Here we describe a genome-wide siRNA screen to identify genes regulating the mouse macrophage IL-1 alpha response to cytosolic LPS.\nRAW264.7 cells were maintained in complete DMEM media, comprising DMEM with 4.5 g/L glucose, 10% FBS (Gemini Bio-Products, West Sacramento, CA), 2 mM Glutamine (Lonza) and 20 mM HEPES (Lonza), hereafter complete DMEM.\nThe RNAi screen was conducted in 384-well format using the Ambion Silencer Mouse Genome siRNA Library (#4391425), which consists of three unique, nonoverlapping, nonpooled siRNAs for each of 17,000 gene targets. siRNA reagents ([…]) were stamped into 384-well white flat-bottom microplates (Corning, 3570) using a Velocity11 VPrep liquid handling system (Agilent) integrated into a BioCel robotic platform (Agilent) in columns 1-22, leaving columns 23-24 empty for negative (Ambion, Negative control #1) and positive (mouse Casp4) controls, respectively. The median value of each plate's negative control column was used to normalize sample wells, and the positive control was used to assess transfection efficiency and assay performance.\nLipofectamine RNAiMAX Transfection Reagent ([…]; Invitrogen) was added in […] serum-free, antibiotic-free media to plate wells using a Thermo Scientific Matrix WellMate and Microplate Stacker. Plates were incubated for 45 min at room temperature to allow for the sufficient formation of siRNA-lipid complexes. Cells were seeded at a density of 1x10^4 cells per well in 20 microL media containing 20% (vol/vol) FBS without antibiotics. The final concentration of siRNA in each well was 100 nM. Cells were cultured for 48h at 37 degrees C in 5% CO2 before addition of […] of TLR ligand Pam3CSK4 for 5 hours. The medium was then removed, replaced with […] growth media and cell were transfected with […] of LipidA and TransIT-TKO (Mirus) for 24 hour. At the end of the LipidA treatment, […] of supernatant was transferred to a 384 Greiner Bio-one non-binding low volume plate and […] of IL-1a HTRF reagent (Cisbio, 62MIL1APEH) was added and incubated at room temperature overnight. The plates were read on an EnVision plate reader (PerkinElmer). Cell viability was measured by adding 20ul Cell Titer Glo to the original plate and running a luminescence read on the EnVision. The quantified IL-1a signal for each siRNA gene-targeted well was divided by the median of the negative control wells and multiplied by 100 to achieve a negative control normalized value for each well/siRNA. This normalized value was then used to generate a robust z-score by first taking the log of each value and then by subtracting the median and dividing by the […].", "values": [
      {"sequence": "GCAAAAGCGGGUCAAAAAATT against Lrrc72", "z-score": "2.27 (active)"},
      {"sequence": "GGCUAAAGCGAAAAAAAAGTT against Msl3", "z-score": "-0.114 (inactive)"},
      {"sequence": "CGCAGUACCUAUUUGAGCGTT against Hs6st1", "z-score": "1.62 (inactive)"},
      {"sequence": "CGAAGGGAUUGAUUUGACUTT against Kars", "z-score": "-0.324 (inactive)"},
      {"sequence": "GGCUUUGGCGAUAAGACAUTT against Glud1", "z-score": "2.29 (active)"},
      {"sequence": "CCUAAUUGAAAUCAGCAGUTT against Hip1r", "z-score": "1.14 (inactive)"},
      {"sequence": "GGACAAGCAAGAAGGAAUUTT against Polr2j", "z-score": "-2.43 (active)"},
      {"sequence": "GGCAAACAUGAAGAGAAGCTT against Hspb8", "z-score": "0.0665 (inactive)"},
      {"sequence": "GGAGACACCAGACCAACAATT against Gm5458", "z-score": "0.242 (inactive)"},
      {"sequence": "GGAGGUAUUAUCUGAAUUGTT against Utp14a", "z-score": "1.17 (inactive)"},
      {"sequence": "GGUGAACUGGUCUACAACATT against Muc2", "z-score": "0.34 (inactive)"},
      {"sequence": "GGACCACUAGACCUGAUAATT against Itgb1bp1", "z-score": "0.116 (inactive)"},
      {"sequence": "GGAUUUAUUGACCUCUUAATT against Sp8", "z-score": "2.41 (active)"},
      {"sequence": "GGGAACUUUUUUGAUGGGCTT against Psmb2", "z-score": "-1.13 (inactive)"},
      {"sequence": "GGACAUGUCCGAAUACUACTT against Pdss1", "z-score": "2.34 (active)"},
      {"sequence": "GGAUGUUCAACCUAAACGATT against Ferd3l", "z-score": "-0.347 (inactive)"},
      {"sequence": "GCUACUUUGACAUGCACACTT against Caly", "z-score": "2.1 (active)"},
      {"sequence": "GGAUUGGGUUACAUACAGATT against Scgb2b2", "z-score": "-0.0731 (inactive)"},
      {"sequence": "GCCUUUGUACAAUGACUAUTT against Prpf38a", "z-score": "-0.127 (inactive)"},
      {"sequence": "GCAAAACACACUGAUGGUGTT against Stx16", "z-score": "0.835 (inactive)"},
      {"sequence": "GGACGUAGCUAUGGAGGAUTT against 1810009A15Rik", "z-score": "-1.83 (inactive)"},
      {"sequence": "GGAGACACUGAAUGUGACATT against Ttyh1", "z-score": "-2.03 (active)"},
      {"sequence": "GGCUAUGAAAGUGACAAUCTT against Tsen15", "z-score": "-2.74 (active)"},
      {"sequence": "CCCAUCCAUACAAAAAUGATT against Polm", "z-score": "-1.73 (inactive)"},
      {"sequence": "CCGUGGAAACAGUCCUGAATT against Nudcd1", "z-score": "0.646 (inactive)"},
      {"sequence": "GGAUCCAGAAGAGCAUCUCTT against Sap30", "z-score": "-0.33 (inactive)"},
      {"sequence": "GGACCUUGGCCUUACACAATT against Astn2", "z-score": "2.29 (active)"},
      {"sequence": "GCAUGAAGAGCUAAUGCUATT against Eprs", "z-score": "-0.364 (inactive)"},
      {"sequence": "GGAGAACACCAAAAAGGGCTT against Uncx", "z-score": "-1.26 (inactive)"},
      {"sequence": "UCACUUGUACCAAAAAUGATT against Adcy1", "z-score": "-1.43 (inactive)"},
      {"sequence": "CCCACAUCCCUAAGUUGUGTT against Kash5", "z-score": "1.55 (inactive)"},
      {"sequence": "CGAAAAUACGUCAAAGCUCTT against Abca8b", "z-score": "-0.656 (inactive)"},
      {"sequence": "GGUUGGACAAAAAGAAUCUTT against Ifngr1", "z-score": "0.507 (inactive)"},
      {"sequence": "GGUCUUGUGGUGGUACUACTT against Elovl2", "z-score": "1.77 (inactive)"},
      {"sequence": "GCAGCUUUGAAAUUGUCCATT against Stard5", "z-score": "-1.72 (inactive)"},
      {"sequence": "CGACUUCGCCUUAUGAGAUTT against Tst", "z-score": "-1.19 (inactive)"},
      {"sequence": "CCAUUGCAGCAUACUGUCCTT against Serpina1b", "z-score": "-0.402 (inactive)"},
      {"sequence": "GGUCUACGGCACCUUCUAUTT against Bsnd", "z-score": "-0.438 (inactive)"},
      {"sequence": "GCAUACAAGACCGUGAUCATT against Psmc4", "z-score": "-2.03 (active)"},
      {"sequence": "GGUGAAGACUUCCAGAAGGTT against Reg3a", "z-score": "-0.186 (inactive)"},
      {"sequence": "GCUUAGAAUCUCUGGACAATT against Rnf168", "z-score": "3.21 (active)"},
      {"sequence": "GGAGCUCAUUAGCAAAUAUTT against Olfm5", "z-score": "-0.859 (inactive)"},
      {"sequence": "GCAGACAGUAAAUUGGUAATT against Mab21l3", "z-score": "0.915 (inactive)"},
      {"sequence": "GGAUCCUCUUGAUCAAGCUTT against Vps53", "z-score": "-0.891 (inactive)"},
      {"sequence": "GGUCACUGAAUUGUCAAUCTT against Polr3h", "z-score": "0.773 (inactive)"},
      {"sequence": "GCAUUAGAACAAAGGAUGCTT against Rps19", "z-score": "0.278 (inactive)"},
      {"sequence": "GGAGGUGGAUCAAAUGGCATT against Gnrh1", "z-score": "-0.667 (inactive)"},
      {"sequence": "GGAAAGAGAAAAACAACCATT against Cngb3", "z-score": "-0.522 (inactive)"},
      {"sequence": "CCUUGCACGACAUUUUACUTT against Idnk", "z-score": "0.313 (inactive)"},
      {"sequence": "GGCCUAAUGAAUUUGGUCATT against Ubxn7", "z-score": "0.93 (inactive)"},
      {"sequence": "GCUGUAAACCGAAUCAAAGTT against Khdc4", "z-score": "0.0586 (inactive)"},
      {"sequence": "GGUUUUAGGACACCUGGUUTT against Gys1", "z-score": "2.13 (active)"},
      {"sequence": "GGACCUCACAAGUGUUUAUTT against Pola1", "z-score": "-0.837 (inactive)"},
      {"sequence": "GGUGGAAUGAUAGUGUUCATT against Neurl1b", "z-score": "1.67 (inactive)"},
      {"sequence": "GCUAAUCAACAAUGUCGCCTT against Atp5b", "z-score": "0.781 (inactive)"},
      {"sequence": "GGCCACCAUUUCUGAAAUCTT against Tecr", "z-score": "0.714 (inactive)"},
      {"sequence": "GGCCUUCAUUGAGAUGAACTT against Ptbp1", "z-score": "-1.17 (inactive)"},
      {"sequence": "GGGACUUAAGGUUAGACACTT against E330018D03Rik", "z-score": "0.163 (inactive)"},
      {"sequence": "GAGAACUCUCUAAACAAGUTT against Cks2", "z-score": "0.714 (inactive)"},
      {"sequence": "UGCAUGGACUUACGAAAGATT against Tas2r115", "z-score": "0.454 (inactive)"},
      {"sequence": "GGAUCAGACUGUACGAGAGTT against Crygd", "z-score": "-1.11 (inactive)"},
      {"sequence": "GGCCUUUGGUACAUGUAGUTT against Olfr692", "z-score": "0.557 (inactive)"},
      {"sequence": "GGAAUUUUUAGGAAUGGUGTT against Slc35f2", "z-score": "-1.38 (inactive)"},
      {"sequence": "GGAAGAGCAUAAAAUGUCATT against Trps1", "z-score": "-0.695 (inactive)"},
      {"sequence": "GGCUAAUGCUCCUUCAUGUTT against Myo18a", "z-score": "-0.439 (inactive)"},
      {"sequence": "CCAGUUGUCUAGACCUGCATT against Ptbp1", "z-score": "-0.301 (inactive)"},
      {"sequence": "CCCACUGUGAAGAGAGGCATT against Xlr3c", "z-score": "-1.41 (inactive)"},
      {"sequence": "GAGCCAUAUACCUCGUCCUTT against Mier2", "z-score": "-0.531 (inactive)"},
      {"sequence": "GCCAUGAUUUUCAUGUACGTT against Olfr711", "z-score": "0.241 (inactive)"}
    ]}
  ]
}
